61 compounds from PubChem BioAssay AID485294 (National Center for Advancing Translational Sciences (NCATS), 2010) can be followed below.

The whole screen tested about 370,000 compounds, of which about 150 (0.041%) were called active. Roughly 14% stayed inconclusive and do not appear here. The call rests on the fitted dose curve; in most records, active means well fitted inhibition curve with a large enough effect; inconclusive means small, poorly fitted or top-dose-only effect; inactive means flat fitted curve, though single readings scatter. For the sample, actives were picked, then their nearest neighbours and some compounds at random.
Potency means the concentration at half of the fitted maximal effect.

Sequence of Beta-lactamase (Escherichia coli (strain K12)) (P00811 whole entry, looked up): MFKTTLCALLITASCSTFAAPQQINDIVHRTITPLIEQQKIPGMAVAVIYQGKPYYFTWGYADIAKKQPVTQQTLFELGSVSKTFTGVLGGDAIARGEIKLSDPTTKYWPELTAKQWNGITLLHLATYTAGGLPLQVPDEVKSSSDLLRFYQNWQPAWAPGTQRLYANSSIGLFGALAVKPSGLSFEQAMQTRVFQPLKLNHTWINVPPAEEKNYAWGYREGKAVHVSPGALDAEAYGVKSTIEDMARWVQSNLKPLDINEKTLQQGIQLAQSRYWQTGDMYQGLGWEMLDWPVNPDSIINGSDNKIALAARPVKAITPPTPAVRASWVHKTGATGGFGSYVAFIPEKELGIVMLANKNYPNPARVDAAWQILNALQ

The assay deals with Beta-lactamase (Escherichia coli (strain K12)) (UniProt P00811). Put plainly: qHTS Inhibitors of AmpC Beta-Lactamase (assay with detergent). Further: nearly all actives have a fitted effect of over 25% in size.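 On activity change, negative = inhibition: 0% = no-compound wells and -100% = no-enzyme wells.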 The conditions noted are these: AmpC hydrolysis of nitrocefin, absorbance 480 nm, 0.01% Triton; series mostly up to 114 µM; activity change, negative = inhibition: at the top concentration. On the procedure:
NIH Molecular Libraries Probe Production Network [MLPCN] NIH Chemical Genomics Center [NCGC] Assay Provider: Professor Brian Shoichet, UCSF Assay Overview: This aggregation profiling approach exploits the sensitivity of aggregate formation to detergent. Inhibition of b-lactamase is measured in the presence and absence of 0.01% Triton X-100. This particular assay had the prescence of 0.01% Triton X-100. See Pubchem assay "Promiscuous and Specific Inhibitors of AmpC Beta-Lactamase (assay without detergent)" for related screen. Compounds that inhibit only in the absence of detergent are considered likely promiscuous aggregators. A screen of 1,030 compounds was performed in Brian Shoichet's lab in 96-well format. AmpC activity was measured by following the absorbance at 480 nm. Nitrocefin is a chromogenic substrate: while nitrocefin is yellow (lmax 390 nm), the product of its hydrolysis is red (lmax 486 nm, 17,000 M-1). AmpC beta lactamase was provided by Shoichet Lab, UCSF.
Buffer: 20 mM phosphate buffer, pH 7.0 Triton X-100: No Detergent screen: 0.0001%, Detergent screen: 0.01%. Reagents/Controls: Buffer in columns 3 and 4 as negative control (no enzyme). 5.3 nM AmpC in columns 1, 2, 5-48. Titration of UCSF compound 9 control (from 10 mM, then 1:2) pin-transferred to column 2. Column 1 is neutral (100% activity). Assay Steps: Six uL of reagents were dispensed to 1536-well Greiner black clear bottom plates. Compounds and controls (23 nL) were transferred via Kalypsys PinTool. The plates were incubated for 15 min at room temperature, and then 2 uL of 800 uM solution of nitrocefin was added to start the reaction. The plates were immediately transferred to and read every 20 seconds for 4 min on ViewLux (Perkin-Elmer) High-throughput CCD imager using 480 nm absorbance protocol. During dispense, reagent bottles were kept submerged into 4 deg C water bath. Keywords: NIH Roadmap, MLSCN, MLI, MLSMR, qHTS, NCGC, AmpC Beta-Lactamase, Aggregation
A general note: In qHTS, concentration-response curves come from the screen itself.
Turning to `CCOc1ccc(NC(=O)CCc2c(C)nn(-c3ccc(N4CCCC4)nn3)c2C)cc1`, the “activity change, negative = inhibition” value was -8.16% (inactive).

Consider `Cc1ccccc1OCc1ccc(-c2nc(C#N)c(N3CCCCC3)o2)o1`, for which the “activity change, negative = inhibition” value was 0.568% (inactive).

In the case of `Cc1ccc(Cl)cc1NC(=O)CSc1nc2ccccc2nc1Cc1ccccc1`, the “activity change, negative = inhibition” value is 21.3% (inactive).

As for `CCCCOc1ccc(CN2C(=O)C(=O)c3cc(Br)cc(C)c32)cc1OC`, the “activity change, negative = inhibition” value is 13.6% (inactive).

As for `CC(C)Sc1nnc([C@H](Cc2ccccc2)NC(=O)OC(C)(C)C)o1`, the “activity change, negative = inhibition” value is 1.69% (inactive).

`O=C(CCS(=O)(=O)c1ccccc1)N(Cc1cccnc1)c1nc2c(F)cccc2s1`: the “activity change, negative = inhibition” value was 1.34% (inactive).

`CC1CCCN(S(=O)(=O)c2ccc3[nH]c(=O)cc(C(=O)NCCc4ccc(Cl)cc4)c3c2)C1` (stereo unspecified): the “activity change, negative = inhibition” value is 7.12% (inactive).

Take `COCCn1c(CCC(=O)Nc2cc(C)ccc2C)nc2cccnc21`: the “activity change, negative = inhibition” value was 17.5% (inactive).

As for `CCCCN(CC)CCCNC(=O)c1nn(C)c2c1CS(=O)(=O)c1ccccc1-2`, the “activity change, negative = inhibition” value was 17.6% (inactive).

Take `CCOc1ccc(NC(=O)c2c(NC(=O)Cc3ccccc3)sc3c2CCCCC3)cc1`: the “activity change, negative = inhibition” value was -6.09% (inactive).

Turning to `Cc1oc2c(c1C(=O)Nc1ccc(F)c(F)c1)C1=NCCN1C=N2`, the “activity change, negative = inhibition” value was 29.2% (inactive).

With `O=C(COc1ccccc1)OCc1cc(=O)n2nc(-c3cccs3)sc2n1`, the “activity change, negative = inhibition” value is -3.28% (inactive).

Regarding `CCCN(CCC)C(=O)C(Cc1ccccc1)NS(=O)(=O)c1ccc2c(c1)c(=O)n(C)c(=O)n2C` (stereo unspecified), the “activity change, negative = inhibition” value is 4.62% (inactive).

In the case of `COc1ccc2c(Sc3ccc(C)cc3)c(C(=O)NC(C)c3ccccc3)[nH]c2c1` (stereo unspecified), the “activity change, negative = inhibition” value was 1.51% (inactive).

As to `CCOc1ccc(-c2cc3nc(C4CCN(C(=O)OC(C)(C)C)CC4)c(C(=O)Nc4ccc(C(=O)OC)cc4)cn3n2)cc1`, the “activity change, negative = inhibition” value was -0.405% (inactive).

Take `CCOc1ccc(Nc2c(S(=O)(=O)c3ccccc3)cnc3ccccc23)cc1`: the “activity change, negative = inhibition” value was 1.55% (inactive).

As for `O=C(CSc1nnc(-c2ccccc2F)o1)Nc1cccc(C(F)(F)F)c1`, the “activity change, negative = inhibition” value was -2.35% (inactive).

Take `O=C(COc1ccccc1)NCc1ccc2c(c1)CCN2C(=O)c1ccc(F)cc1`: the “activity change, negative = inhibition” value is 6.72% (inactive).

For the compound `COc1ccccc1NC(=O)COC(=O)COc1ccccc1F`, the “activity change, negative = inhibition” value was 4.46% (inactive).

With `COc1ccc(-c2nnc(SCC(=O)Nc3ccccc3C)o2)cc1OC`, the “activity change, negative = inhibition” value was 24.4% (inactive).

Take `Cc1c(-c2nc(-c3ccc4c(c3)OCO4)no2)nnn1-c1ccc(Br)cc1F`: the “activity change, negative = inhibition” value is 3.22% (inactive).

Take `O=C(CSc1nccn1-c1ccc(F)cc1)Nc1cccc2ccccc12`: the “activity change, negative = inhibition” value was 0.247% (inactive).

For the compound `CCOC(=O)c1c(S(=O)(=O)N2CCC(C(=O)NCc3ccccc3OC)CC2)c(C)n(C)c1C`, the “activity change, negative = inhibition” value is 6.8% (inactive).

For `Cc1cc(Nc2cccc(C(F)(F)F)c2)nc2ccc(NC(=O)c3ccc(=O)[nH]c3)cc12`, the “activity change, negative = inhibition” value was 1.63% (inactive).

For the compound `Cn1c2cc(B(O)O)sc2c2cnn(Cc3ccccc3F)c(=O)c21`, the Potency was 2.82 µM (active).

Take `Cc1nnc(N2CCCC(C(=O)NCCN(C)C)C2)c2nn(-c3ccccc3)c(C)c12` (stereo unspecified): the “activity change, negative = inhibition” value is 1.73% (inactive).

`CSc1ccc(CCNC(=O)c2cc(C)nc3c2c(C)nn3-c2cccc(F)c2)cc1`: the “activity change, negative = inhibition” value was 0.607% (inactive).

For the compound `COc1ccc(-c2nc3sc(CCNS(=O)(=O)c4ccc(F)c(C)c4)c(C)n3n2)cc1`, the “activity change, negative = inhibition” value is 1.12% (inactive).

As to `Cc1ccc(CNS(=O)(=O)c2ccc(-c3cc(C(F)(F)F)on3)s2)cc1`, the “activity change, negative = inhibition” value is -0.38% (inactive).

As for `CCCN(CCC)CCNC(=O)c1ccc2c(c1)NC(=O)C(CS(=O)(=O)Cc1cccc(Br)c1)N2` (stereo unspecified), the “activity change, negative = inhibition” value is 4.65% (inactive).

As to `COc1ccc(N2CCN(C(=O)C3CCCN(C(=O)c4cc5sccc5n4C)C3)CC2)cc1` (stereo unspecified), the “activity change, negative = inhibition” value is -0.711% (inactive).

Turning to `Fc1ccc(C(Nc2ccc(Cl)c(C(F)(F)F)c2)c2nnc(-c3ccccc3)o2)cc1` (stereo unspecified), the “activity change, negative = inhibition” value is 5.04% (inactive).

Regarding `COC(=O)c1cc(NC(=O)c2cnc(SC)nc2-c2ccccc2)cc(C(=O)OC)c1`, the “activity change, negative = inhibition” value was 7.39% (inactive).

For `CCOc1ccc(CNC(=O)Cn2cc3c(n2)-c2c(oc(C(=O)N4CCCC4)c2C)CC3)cc1`, the “activity change, negative = inhibition” value was -4.37% (inactive).

`Cc1ccc(C)c(S(=O)(=O)c2nnn3c2nc(N2CCOCC2)c2sccc23)c1`: the “activity change, negative = inhibition” value is 9.64% (inactive).

Consider `CC(C)(C)c1ccc(S(=O)(=O)N2CCN(C(=O)c3cc(-c4ccc(Br)cc4)n[nH]3)CC2)cc1`, for which the “activity change, negative = inhibition” value was 9.24% (inactive).

Consider `Cc1cc(C)c(NC(=O)c2cc3sc(Cl)cc3n2C)c(C)c1`, for which the Potency is 56.2 µM (active).

As for `CCOC(=O)c1c(NC(=O)c2ccc(S(=O)(=O)N(CC)CC)cc2)sc2c1CCCCC2`, the “activity change, negative = inhibition” value is -9.3% (inactive).

Regarding `Cc1cc2c(cc1S(=O)(=O)CCC(=O)Nc1ccc(OC(F)(F)F)cc1)OCC(=O)N2`, the “activity change, negative = inhibition” value was 24.8% (inactive).

For the compound `Cc1ccccc1CNC(=O)Cn1c(C)c2cnn(-c3ccccc3)c(=O)c2c1C`, the “activity change, negative = inhibition” value is 19.2% (inactive).

Consider `CCOc1ccc(C(NC(=O)c2cc(OC)c(OC)c(OC)c2)c2cc(Cl)c3cccnc3c2O)cc1` (stereo unspecified), for which the “activity change, negative = inhibition” value is -6.18% (inactive).

On to `Cc1ccc(C)c(NC(=O)C2CCCN(S(=O)(=O)c3cn(C)cn3)C2)c1` (stereo unspecified), for which the “activity change, negative = inhibition” value is 1.52% (inactive).

With `CC1=C(C(=O)OCc2ccc(C)cc2)C(c2ccccc2Cl)CC(=O)N1` (stereo unspecified), the “activity change, negative = inhibition” value is -0.201% (inactive).

Turning to `CCc1cc2c(cc3c(=O)n(CC(=O)NCCc4ccc(OC)c(OC)c4)ncn32)s1`, the “activity change, negative = inhibition” value was 3.6% (inactive).

With `CCOc1cc(C2C(C(=O)OC)=C(C)NC3=C2C(=O)c2ccccc23)ccc1O` (stereo unspecified), the “activity change, negative = inhibition” value was -0.36% (inactive).

As for `CC(C)c1ccc(C2CC(=O)N3CN(C4CCCCC4)CSC3=C2C#N)cc1` (stereo unspecified), the “activity change, negative = inhibition” value was -6.41% (inactive).

Take `COc1ccc(-c2cc(C(F)(F)F)n3nc(-c4ccccc4)cc3n2)cc1OC`: the “activity change, negative = inhibition” value is 0.338% (inactive).

Take `CCOC(=O)c1scc(-c2ccc(C)cc2)c1S(=O)(=O)Nc1cc(C)ccc1C`: the “activity change, negative = inhibition” value was 19.9% (inactive).

Regarding `COc1ccc2c(c1)c(=O)c(S(=O)(=O)c1ccc(F)cc1)cn2CC(=O)Nc1ccc(C)cc1C`, the “activity change, negative = inhibition” value was -3.33% (inactive).

For `O=C(COc1ccccc1F)Nc1ccc(C(=O)OCc2cc(=O)n3nc(C4CC4)sc3n2)cc1`, the “activity change, negative = inhibition” value is 2.62% (inactive).

For the compound `O=C(Cn1c(=O)n(-c2ccc(F)cc2)c(=O)c2sccc21)Nc1cccc(C(F)(F)F)c1`, the “activity change, negative = inhibition” value is 0.688% (inactive).

As for `COc1ccc(Cl)cc1-n1c(CCC(=O)O)ccc1-c1ccc(C)cc1`, the “activity change, negative = inhibition” value was 3.97% (inactive).

Regarding `COc1ccc(-c2nc3ccccc3s2)cc1NC(=O)COc1ccccc1C`, the “activity change, negative = inhibition” value is 1.82% (inactive).

Consider `COc1ccc2c(c1)c(N1CCCC1=O)c(C(=O)Nc1ccccc1C(F)(F)F)n2C`, for which the “activity change, negative = inhibition” value is 14.7% (inactive).

In the case of `Cc1ccc(NC(=O)Cc2ccc(NC(=O)N3CCCCc4ccccc43)cc2)cc1`, the “activity change, negative = inhibition” value was 3.85% (inactive).

In the case of `COc1ccc(Cn2ccnc2SCC(=O)Nc2ccc3c(c2)OCO3)cc1`, the “activity change, negative = inhibition” value is 5.64% (inactive).

As for `COc1ccccc1C(=O)Nc1c(C(=O)Nc2ccc(C)cc2)oc2ccccc12`, the “activity change, negative = inhibition” value was -6.46% (inactive).

As for `Cc1ccccc1C(=O)OC1OC(=O)C(Cl)=C1Nc1ccccc1` (stereo unspecified), the Potency is 14.1 µM (active).

Turning to `O=C(Cn1cc(SCc2ccccc2)c2ccccc21)N1CCCCC1`, the “activity change, negative = inhibition” value is -4.92% (inactive).

For `CCn1c(C(=O)Nc2cc(Cl)ccc2C)cc2sc(Cl)cc21`, the “activity change, negative = inhibition” value is 16.5% (inactive).

With `COc1ccc(C(=O)ON=C2c3ccccc3-c3ccccc32)cc1OC`, the “activity change, negative = inhibition” value was -7.74% (inactive).
